This is a sample that favours compounds with a hit; in the whole collection about 3.5% have one here.
Pf apPOL block = Pf-apPOL DNA polymerase inhibition; hit rate 0.25% among 210,000; inhibition, % at 10 µM; Recombinant Pf-apPOL, molecular beacon fluorescence, 1.5 h
mHTT-CaM PPI inh = disrupts binding of mutant huntingtin to calmodulin; AID 1671202; P42858; AlphaScreen His-mHTT/GST-CaM binding, luminescence; hit rate 3.6% among 190,000; inhibition, % at 15 µM;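 further: 0% = both proteins with DMSO and 100% = one protein alone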
Numbers without * were called inactive; · = no result shown. No stated cut-off is given here; in the data, active means inhibition above about 50%; inactive means the rest.

SMILES	Pf apPOL block	mHTT-CaM PPI inh
Cc1cc(NC(=O)C2CCN(C(=O)c3ccc4nsnc4c3)CC2)no1	1.2	-7.2
COc1ccc(C)cc1NC(=O)N1CC=C(c2cn(C(C)C)c3ncccc23)CC1	-4.2	53.1*
COc1ccc(OC)c(Nc2nc(CC(=O)NCc3ccc4c(c3)OCO4)cs2)c1	-4.3	15.0
COc1cc(C(=O)Nc2nc(-c3ccc(Cl)cc3)cs2)cc(OC)c1OC	-1.0	3.6
Cc1cc(Cl)cc2sc(N(CCCn3ccnc3)C(=O)c3cccs3)nc12	-6.8	81.7*
Nc1c2c3c(c(Cl)ccc3[nH]c1=O)C(=O)c1ccccc1-2	0.5	13.0
Cc1cccc(C2C3=C(CCCC3=O)Nc3nc(-c4ccc(O)cc4)nn32)c1 (stereo unspecified)	0.7	44.8
Cc1ccc(CN2C(=O)NC3(CCN(C(=O)COc4cccc(C)c4)CC3)C2=O)cc1	-6.8	5.0
COc1ccc(C2CCN(C(=O)CCS(=O)(=O)c3ccccc3)C2)cc1 (stereo unspecified)	-8.7	-2.9
O=C1CSC(c2cn(-c3ccccc3)nc2-c2ccccc2)N1Cc1ccco1 (stereo unspecified)	-3.1	59.0*
COc1ccc(-n2nc(C(=O)NCCN3CCOCC3)c3ccccc3c2=O)c(OC)c1	-6.6	5.0
CC(C)(C)N=C1Nc2ccccc2NC12CCCN(C(=O)COc1ccc(F)c(F)c1)C2 (stereo unspecified)	7.6	100.0*
Cc1ccc(-c2nc3ccccn3c2NC(=O)C(C)Cl)cc1 (stereo unspecified)	2.0	8.3
COc1cccc(COC2CCCN(C(=O)c3cccs3)C2)c1 (stereo unspecified)	-3.2	-3.9
O=C(c1ccccc1)c1ccc(N2CCN(C(=O)c3ccccc3F)CC2)c(F)c1	3.6	-3.6
NC1CCCc2c1[nH]c1ccc([N+](=O)[O-])cc21 (stereo unspecified)	2.8	12.4
COc1cccc(NC(=O)N2CCN(C)c3ccccc32)c1	0.4	53.1*
O=C(O)c1ccc(Cn2nnc3ccsc3c2=O)cc1	1.0	3.0
CCc1noc(COC2CCCN(C(=O)COc3ccccc3C)C2)n1 (stereo unspecified)	-4.3	-8.4
N#CCSc1sc2c(O)cc(=O)[nH]c2c1C#N	·	-1.2
O=C(NCc1cccnc1)c1cccc(-c2nc(-c3ccc(F)cc3)no2)c1	-2.8	-2.8
C=CCc1ccc(OCC(O)CN2CCN(c3ccc(OC)cc3)CC2)c(OC)c1 (stereo unspecified)	-2.6	51.2*
CCCn1c(C(=O)N(C)Cc2ccccc2)cc2sc(Br)cc21	-3.8	14.3
COc1ccc(C2=NC3(CCN(C(C)=O)CC3)NC(c3cc(Cl)ccc3O)C2)cc1 (stereo unspecified)	-3.5	98.7*
O=C(Nc1c(C(=O)Nc2ccccc2)oc2ccccc12)c1ccccc1Br	-1.6	-4.6
SMILES	Pf apPOL block	mHTT-CaM PPI inh
COC(=O)c1ccc(C=NNc2ccc(C(F)(F)F)cc2)n1-c1ccc(F)cc1	-3.4	·
Cc1ccc(C2=N/C(=C\c3ccccc3Br)C(=O)O2)cc1[N+](=O)[O-]	1.5	0.0
Cc1nc(CC(=O)NC2CCc3[nH]c4c(Cl)cccc4c3C2)c(C)s1 (stereo unspecified)	-11.6	95.4*
O=C(c1ccc([N+](=O)[O-])cc1Cl)N1CCc2ccccc21	2.8	9.8
Cc1ccc(C(c2ccc(C)o2)c2cc(Br)cc([N+](=O)[O-])c2O)o1	3.9	42.0
CC(Oc1ccccc1)C(=O)N[C@@H]1C(=O)N2[C@@H]1SC(C)(C)[C@@H]2C(=O)OCc1ccccc1 (stereo partly specified)	-6.6	35.5
CC(C)Cn1c(=O)c(N2CCN(C(=O)NCc3ccccc3)CC2)nc2ccncc21	-5.1	-3.9
Cc1ccc(Nc2nccc(C3CCCN(C(=O)c4ccco4)C3)n2)cc1 (stereo unspecified)	-4.6	86.8*
COc1ccc(-c2c3c(=O)n(C)c(=O)n(C)c3cn2-c2ccccc2OC)cc1	78.0*	15.0
N#Cc1nc(COc2ccccc2Cl)oc1NCCCn1ccnc1	3.4	100.0*
COc1ccc(OCC(=O)N2CCC3(CC2)Nc2cc(C)ccc2-n2cccc23)cc1	4.5	54.3*
COc1cc(/C=C2/SC(=N)NC2=O)ccc1OCc1ccccc1F	-2.2	60.0*
COc1ccccc1N1CCN(Cc2ccc(Br)o2)CC1	84.8*	0.5
COCC(=O)N1CCCc2ccc(NC(=O)c3c(C)nc4ccccn34)cc21	-4.0	-7.5
CC(NC(=O)c1csc2c1CCCC2)c1ccccc1 (stereo unspecified)	0.1	-17.1
COc1ncc(C(=O)NCc2ccccc2Cl)cn1	-1.9	-2.5
CS(=O)(=O)N1CCC(C(=O)NCCn2ncc3c(N4CCOCC4)ncnc32)CC1	-26.6	2.8
Cc1ccc(Cn2nc(C)c(NC(=O)c3noc4c3CCCCC4)c2C)cc1	-0.6	15.3
O=C(CC(NCc1ccccn1)C(=O)O)Nc1cc(Cl)ccc1Cl (stereo unspecified)	-0.7	100.0*
CCOc1ccccc1N(CC(=O)Nc1cc(C)ccc1C)S(C)(=O)=O	-0.4	7.0
Cc1cccc(CNC(=O)c2nn(C)c3c2CN(C(=O)CC(C)C)CC3)c1	-4.0	48.9
CC(C)C[C@H]1COc2cccc(N3CCN(Cc4ccccc4F)CC3)c2S(=O)(=O)N1	-3.2	80.5*
Cc1cc(C)cc(C(=O)N2CCCN(Cc3nc4ccccc4o3)CC2)c1	3.2	34.5
Cc1ccc(OCC(=O)Nc2ccc(C(C)C)cc2)cc1	-1.2	-15.0
Cc1ccc(Br)cc1N1CCC(C(=O)Nc2cccc(F)c2)C1=O (stereo unspecified)	-6.8	30.7
SMILES	Pf apPOL block	mHTT-CaM PPI inh
COc1ccc(NC(=O)CSc2nc(C)cc(C(F)(F)F)c2C#N)cc1	-3.1	-5.0
Cc1cc(C)nc(SCC(=O)NCc2ccco2)n1	1.4	-6.5
Nn1cnc2sc3c(c2c1=O)CCCCC3	-2.0	1.4
Cc1cc(NC=C(C#N)C(=O)c2cc(C)oc2C(F)(F)F)no1	1.5	·
COc1ccc(-c2cc([C@H]3[C@@H]4C=CCC[C@@]4(C)C(=O)N3Cc3ccccc3)ccc2F)cc1	-6.9	-4.0
CCc1ccc(NC(=O)N2CCCC(C)(C(=O)NCc3ccccc3)C2)cc1 (stereo unspecified)	-0.4	2.0
NC(=Nc1nc2ccccc2o1)NC(=O)c1ccco1	0.9	0.6
Cc1ccc(F)cc1NC(=O)CN1CCC(c2nc(-c3cccc(F)c3)no2)CC1	0.6	0.0
CCN(CC)Cc1c(O)ccc2c1OC(=Cc1c[nH]c3ccccc13)C2=O	-31.2	72.3*
Cc1ccc(Cl)cc1NC(=O)CC(NCCCOC(C)C)C(=O)O (stereo unspecified)	-6.7	-9.5
CCOc1cccc2cc(-c3cc(=O)oc4cc(OC(=O)C(C)C)ccc34)c(=O)oc12	-2.3	-0.8
COc1ccc(-c2c3c(=O)n(C)c(=O)n(C)c3cn2-c2ccccc2N)cc1	6.7	15.0
COc1ccc(NC(=O)CSc2nc3nc(C)c(Cc4ccccc4C)c(C)n3n2)cc1OC	-7.7	55.0*
CSc1cccc(NC(=O)C2CC(=O)N(c3cccc(NC(C)=O)c3)C2)c1 (stereo unspecified)	4.6	4.1
CC(NC(=O)c1nc2ccccn2c1-c1ccncc1)c1ccccc1 (stereo unspecified)	0.8	-3.9
COc1ccc(-c2c(C#N)c(N)nc(SCC(=O)c3ccc(O)c(O)c3)c2C#N)cc1	-5.6	99.0*
COc1cccc2cc(C(=O)Nc3ccc(N4CCCN(C(=O)C5CC5)CC4)cc3)oc12	4.4	60.6*
O=C(CNCCO)Nc1sc2c(c1C(=O)Nc1ccc(Br)cc1)CCC2	-0.7	66.4*
COC(CNC(=O)c1cnn2c(C)c(Cc3cc(C)ccc3C)c(C)nc12)OC	-9.6	61.0*
